Bioassay records deposited in PubChem by National Center for Advancing Translational Sciences (NCATS).
KDM5B inhibitor – KDM5B demethylase inhibition. Q9UGL1. 220,000 compounds, 2.6% hits. Potency, µM (top dose mostly 57.7 µM), usual class: inhibitors. KDM5B demethylase, FDH-coupled NADH fluorescence (FDH is formaldehyde dehydrogenase); active = well fitted inhibition curve with a large enough effect; also: 0% is about no effect; nearly all actives have a fitted effect of over 70% in size
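Compound dilutions met 200 nM (final) KDM5BΔAP for 10 min at room temperature before substrate addition. The substrate mix held 12.5 µM H3K4me3 with cofactors 25 µM α-ketoglutarate and 50 µM Fe²⁺. NADH signal gain over 30 min defined activity.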
* = called active by the depositor; i = inactive. This is one part of a sample in which hits are shown more often than they occur. Potency is read from the fitted curve at half-maximal effect.

SMILES | KDM5B inhibitor
COCCN1CCOC[C@H]2CCN(C(=O)c3ocnc3C)C[C@H]21 | i
CCCNC(=O)C(C)S(=O)(=O)Cc1cc(Cl)c2c(c1)OCO2 (centres undefined) | i
O=C(CCc1cccnc1)N1CCC(c2[nH]ncc2-c2cccc(F)c2)CC1 | i
CCC1CCc2sc(C(=O)N3CCN(c4ccccn4)CC3)cc2C1 (centres undefined) | i
Cc1csc(NC(=O)c2nc3c(o2)CCN(Cc2ccccc2F)CC3)n1 | i
Cc1ccc(B(O)O)c2cccnc12 | i
COc1ccc(C(=O)N2CCn3nc(C(O)CS(C)(=O)=O)cc3C2)cn1 (centres undefined) | i
Cc1cc(C)c2oc(C(=O)Nc3ccc(S(=O)(=O)Nc4onc(C)c4C)cc3)cc(=O)c2c1 | i
Cc1cc(=O)n(CC(=O)Nc2ccc(Br)cc2F)c(N2CCc3ccccc3C2)n1 | 14.1µM*
Cc1ccc2oc(/N=C(\N)NC(=O)c3ccccc3)nc2c1 | i
O=C(O)COCC(=O)N[C@H]1CCN2C(=O)c3cc(-c4ccc5c(c4)OCO5)ccc3NC(=O)[C@H]12 | i
COc1ccc(-c2nc3cnccn3c2NCCC(=O)N2CCCCCC2)cc1 | 28.2µM*
COc1ccccc1N1CCN(C(=O)CN2C(=O)NC3(CCC(C)CC3)C2=O)CC1 (centres undefined) | i
O=C(NCc1c[nH]c2ncccc12)c1cccc(Br)c1 | i
CC(C)Cc1cc(C(=O)N2CCN(CCOc3ccccc3)CC2)on1 | i
Cc1nc2ccc3nc(C)sc3c2s1 | i
Cc1nc(N2CCCCC2)ncc1C(=O)NC1CCOC2(CCOCC2)C1 (centres undefined) | i
COCc1nncn1C1CCN(S(=O)(=O)c2cccc(C)c2)CC1 | i
CNC(=O)NC(=O)C(C)Sc1ccccc1Cl (centres undefined) | i
O=C(NC1CC1)c1ccc2c(c1)CCCC2 | i
CN1C(=O)Cc2cc(C(=O)NC3CCCCCC3)ccc21 | i
COc1ccc2[nH]c3c(c2c1)CCNC31CCN(C(C)C)CC1 | 22.4µM*
COc1cccc(CNC(=O)c2cc3c(N4CCCC4)nc(C)cn3n2)c1 | i
CCc1noc(-c2cccn3c(CNC(=O)c4cccc(C)c4)nnc23)n1 | 28.2µM*
CCCN1CCN(c2ccc(-c3nc(C)no3)cn2)CC1 | i
SMILES | KDM5B inhibitor
Cc1ccc2c(CSc3n[nH]c(=O)n3C3CC3)cc(=O)oc2c1C | i
COCCNc1ncc(-c2ccc(SC)cc2)c2c1OCC2 | 5.01µM*
O=C(c1ccc(-c2ncc3cnc(C4=CCOCC4)cn23)cc1)N1CCc2ccccc2C1 | 28.2µM*
COCc1ccc2c(c1)c(OC(C)(C)C(=O)NC1CCOCC1)nn2Cc1cccnc1 | i
CCNC(=O)N1C[C@@H](F)[C@@H](OCc2nc3ccc(C)cc3[nH]2)C1 | i
CC(C)c1ccc(NC(=O)C(C)N2CCN(C(=O)c3ccco3)CC2)cc1 (centres undefined) | i
COCCn1c(SCC(=O)c2ccc(Br)s2)nnc1-c1ccc(Cl)cc1 | i
CC(=O)N1CCN([C@H]2[C@@H]3OC[C@@H](O3)[C@@H](NCc3ccccc3O)[C@@H]2O)CC1 | i
Cc1cccc(-c2noc(C(C)Oc3ccc(Br)cc3)n2)c1 (centres undefined) | i
CC(NC(=O)C12CC3CC(CC(C3)C1)C2)c1cccs1 (centres undefined) | i
CN1CCC(N2CC[C@H](c3nc4ccc(C#N)cc4[nH]3)C2)CC1 | 35.5µM*
O=C(Nc1cccc(Cl)c1)N1CCC(c2noc(COc3cccnc3)n2)CC1 | i
O[C@@H]1CN(CC2CC2)CC[C@H]1N1CCN(c2ccccc2F)CC1 | i
COc1ccc(Nc2nc(C)c(NC(=O)c3cccc(C)c3)c(Nc3ccc(OC)cc3)n2)cc1 | i
O=C(CCSc1nnc(NC2CC2)s1)Nc1ccccc1F | i
CN(Cc1cccc(Cl)c1Cl)S(=O)(=O)c1cn(C)c(=O)n(C)c1=O | i
COc1cc(CN2CCCC2c2cc(C(C)C)on2)cc(OC)c1OC (centres undefined) | i
Cc1cc(CN(C)Cc2cn(-c3cccc(F)c3)nc2-c2ccc(C)o2)n[nH]1 | 25.1µM*
Cc1ccc(CN2CC(C(=O)N3CCc4c(nc5cc(-c6ccccc6)[nH]n5c4=O)C3)CC2=O)cc1 (centres undefined) | 22.4µM*
CC(=O)Nc1cccc(-c2nc3cc(Cl)cc(Cl)c3o2)c1 | i
O=C(c1cccnc1N1CC2CC(C1)[C@H]1CCCC(=O)N1C2)N1CCN(c2ccc(Cl)cc2)CC1 (some centres undefined) | i
